VLA-4 agonist – allosterically activates the human VLA-4 integrin | P13612 | Jurkat cells, LDV-FITC binding, flow cytometry | activation, % at 10 µM (by protocol) | 24,000 tested, under 10 active;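 active = fluorescent ligand binding to cells raised by more than 40% of the manganese-induced maximum; inconclusive = compound's own fluorescence above 85% of the ligand control signal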
Target sequence (P13612 whole entry, looked up): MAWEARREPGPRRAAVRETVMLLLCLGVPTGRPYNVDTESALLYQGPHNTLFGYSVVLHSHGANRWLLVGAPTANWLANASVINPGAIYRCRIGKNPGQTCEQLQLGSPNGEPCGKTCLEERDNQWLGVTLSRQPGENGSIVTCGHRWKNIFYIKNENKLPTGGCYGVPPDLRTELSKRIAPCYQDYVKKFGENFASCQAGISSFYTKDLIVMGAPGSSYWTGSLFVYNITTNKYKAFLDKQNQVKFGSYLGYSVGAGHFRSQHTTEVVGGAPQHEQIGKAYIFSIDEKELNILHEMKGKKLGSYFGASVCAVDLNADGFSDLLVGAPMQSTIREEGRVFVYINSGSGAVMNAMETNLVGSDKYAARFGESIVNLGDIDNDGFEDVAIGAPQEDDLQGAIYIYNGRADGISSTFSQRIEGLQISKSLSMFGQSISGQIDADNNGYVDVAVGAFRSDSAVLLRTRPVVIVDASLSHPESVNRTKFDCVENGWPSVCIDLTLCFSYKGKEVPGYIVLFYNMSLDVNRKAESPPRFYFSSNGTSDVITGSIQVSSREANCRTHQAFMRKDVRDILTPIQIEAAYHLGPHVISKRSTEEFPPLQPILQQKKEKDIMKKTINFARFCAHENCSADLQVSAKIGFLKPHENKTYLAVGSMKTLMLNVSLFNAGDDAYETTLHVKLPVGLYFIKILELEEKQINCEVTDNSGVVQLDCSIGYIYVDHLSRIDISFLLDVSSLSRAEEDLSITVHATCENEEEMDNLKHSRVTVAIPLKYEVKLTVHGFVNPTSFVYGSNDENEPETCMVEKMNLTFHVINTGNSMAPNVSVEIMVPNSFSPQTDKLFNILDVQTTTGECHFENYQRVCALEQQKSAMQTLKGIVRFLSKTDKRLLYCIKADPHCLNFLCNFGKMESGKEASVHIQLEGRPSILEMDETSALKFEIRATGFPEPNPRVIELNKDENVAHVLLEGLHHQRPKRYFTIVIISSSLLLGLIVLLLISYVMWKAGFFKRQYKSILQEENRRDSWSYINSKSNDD
Proteasome disasm – blocks ATP-dependent breakdown of the yeast 26S proteasome; anti-FLAG beads, GFP-proteasome disassembly, flow cytometry; inhibition of disassembly, % (concentration not given with the values); 24,000 tested, 0.2% active; AID 751;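 active = inhibition of disassembly above about 33%, limit read from the data; inconclusive = likely self-fluorescent, control bead median signal at least 40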;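 also: higher percent means more bead fluorescence retained so stronger block of disassembly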
Jurkat autofluor – autofluorescence counter-screen for VLA-4 integrin assays; AID 576; 24,000 tested, 0.61% active; fluorescence ratio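 (tested at 10 µM compound in the well)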; Jurkat cells, compound autofluorescence, flow cytometry; hits give high values; 1 = vehicle-only cell background;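 active = fluorescence ratio above 2.44, which is 1 plus 3 SD of all ratios; inconclusive = signal too bright to measure linearly, ratio around 10 or more; inactive = fluorescence ratio below 2.44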;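 also: green fluorescence of cells measured with 488 nm excitation and 530 nm emission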
VLA-4 antagonist – blocks LDV-FITC ligand binding to Mn2+-activated human VLA-4 integrin; AID 529; inhibition, % at 10 µM (by protocol); 24,000 tested, 0.2% active; Jurkat cells, LDV-FITC binding with Mn2+, flow cytometry; 100% = Mn2+-driven binding gain fully reversed;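 active = inhibition above 50%; inconclusive = compound itself fluorescent, judged against control cell fluorescence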
Hits are given with their value; – = inactive; ? = inconclusive; · = no result shown. This is a sample that favours compounds with a hit; in the whole collection about 0.96% have one here.

SMILES	VLA-4 agonist	Proteasome disasm	Jurkat autofluor	VLA-4 antagonist
COc1ccc(Cn2c(CCC(=O)O)nc3cccnc32)cc1	–	–	–	–
COc1cccc2sc(Nc3nnc(-c4ccccc4Cl)o3)nc12	–	·	–	73
Cc1ccc(C2C=C(c3ccccc3OC(F)F)Nc3ncnn32)cc1 (stereo not given)	?	–	–	?
O=c1cc(Nc2ccc3c(c2)OCCO3)[nH]c(=O)n1C1CCCCC1	–	107.9	–	–
Cc1ccc(Cn2nnc3c(=O)n(CC(=O)NCc4ccc5c(c4)OCO5)cnc32)cc1	–	–	–	–
CCn1c(N)c(C(=O)NCc2ccco2)sc1=S	–	–	–	–
CC(C)NC(=O)CSc1nnc(-c2ccc(C(C)(C)C)cc2)n1C	–	–	–	–
CN(C)c1ccc(/C=c2\sc3nc(-c4ccccc4)nn3c2=O)cc1	?	?	8.23	?
COCCCNC(CC(=O)Nc1ccc(N(C)C)cc1)C(=O)O (stereo not given)	?	–	–	?
Cc1nc2ccc(F)cc2cc1C(=O)NCC1CCCO1 (stereo not given)	?	–	3.42	?
CCC(=O)N1CCNC(=O)C1CC(=O)Nc1ccc(C)c(Cl)c1 (stereo not given)	–	–	–	52.0
COc1ccc(C2C3=C(CCCC3=O)Nc3nc4ccccc4n32)c(OC)c1OC (stereo not given)	–	–	–	–
CCCc1[nH]nc2c1C(CCc1ccccc1)C(C#N)=C(N)O2 (stereo not given)	–	–	–	61
CC(C)c1cc(C(=O)Nc2cc(Cl)ccc2O)no1	?	–	3.8	?
O=C(CCn1cccc1)Nc1cc(F)ccc1F	–	–	–	–
CCN(CC)S(=O)(=O)c1ccc(Nc2nc3ccccc3n3nnnc23)cc1	?	–	3.2	?
CC1Cc2ccccc2N1C(=O)Cn1c(=O)oc2cc(S(=O)(=O)N3CCCCC3)ccc21 (stereo not given)	?	–	5.08	?
Cc1cc(N2CCN(C3CCCC3)CC2)n2c(nc3ccccc32)c1C#N	–	–	–	–
COC(=O)c1ccc(CSc2nc3ccccc3s2)o1	–	–	–	–
Cc1ccc(NC(=O)CC2Nc3ccccc3NC2=O)cc1Cl (stereo not given)	?	–	6.72	?
O=C(CN1C(=O)C2CCCN2c2ncc(Cl)cc21)NCc1ccc2c(c1)OCO2 (stereo not given)	–	55	–	–
c1ccc2c(c1)nc(Nc1ccc3c(c1)OCO3)c1nnnn12	?	–	3.2	?
CCOc1ccc(C2CC(c3ccc(F)cc3)n3ncnc3N2)cc1 (stereo not given)	–	–	–	–
Cc1ccc(S(=O)(=O)Nc2nc3ccccc3nc2NCc2ccco2)cc1	?	–	4.83	?
N#CC1=C(N)SC(N)=C(C#N)C1CCc1ccccc1	?	–	2.9	?
SMILES	VLA-4 agonist	Proteasome disasm	Jurkat autofluor	VLA-4 antagonist
O=C(CCCn1c(=O)[nH]c2ccccc2c1=O)NC1CCCCCC1	–	–	–	–
Cc1ccc(C(=O)CC(C(=O)O)c2cn(CCC#N)c3ccccc23)cc1 (stereo not given)	–	–	–	–
Cc1cc(N2C(=O)C3C4C=CC(C4)C3C2=O)ccc1Br (stereo not given)	–	–	–	–
COc1ccc(-n2c(Cc3cccn3C)nnc2SCC(=O)Nc2ccc(C(C)=O)cc2)cc1	–	–	–	–
CCCOc1ccc(C(CC(=O)O)NC(=O)C23CC4CC(CC(C4)C2)C3)cc1 (stereo not given)	–	·	–	113.0
COc1ccccc1-c1nnc(Nc2nc3c(OC)cccc3s2)o1	–	–	–	–
CC1Cc2ccccc2N1C(=O)C1CCCN(S(=O)(=O)c2cccc3cccnc23)C1 (stereo not given)	?	–	3.6	?
COCc1cc(C)c2c(N)c(C#N)sc2n1	–	–	–	–
CCOC(=O)N1CCC(NC(=O)C2CCN(S(=O)(=O)N3CCC(C)CC3)CC2)CC1	–	–	–	–
O=C(c1ccco1)N1CCN(c2nc3ccccc3n3nnnc23)CC1	?	–	9.45	?
c1ccc2c(c1)CCCN2c1nc2ccccc2n2cnnc12	?	–	2.64	?
CCc1cccc(NC(=O)CN(c2ccc(OC)cc2)S(=O)(=O)c2c(C)n[nH]c2C)c1	–	–	–	62.0

Bioassay records deposited in PubChem BioAssay by NMMLSC.
